Rows were chosen to be rich in hits. Some 2.2% of all compounds tested hit in one or more screens of this group.
Mito fusion act – blocks mitochondrial division or promotes mitochondrial fusion | S. cerevisiae fusion-defective mutant growth rescue, CellTiterGlo 48 h | Potency, µM (doses to about 46.1 µM), for inactives: top-dose growth rescue (activation), usual class: activators | actives 0.23% (n = 320,000) | AID 485298; further: % of control where 0% means no effect; nearly all actives have a fitted effect of over 45% in size
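Growth-rescue viability read-out: after 48 h at the non-permissive 37C in glycerol/ethanol YPEG, yeast mitochondrial fusion mutants are measured by CellTiterGlo luminescence; compounds (23 nl pinned per well) restoring growth score as division inhibitors or fusion activators.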
FUS yeast rescue – suppressors of FUS proteinopathy in yeast; AID 1347120; Potency, µM (doses to about 76.6 µM), most hits filed as activators; S. cerevisiae FUS-expressing, growth rescue, OD600, 24 h; actives 0.24% (n = 390,000);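 further: plate controls were DMSO vehicle for no effect and reference control for full effect; nearly all actives have a fitted effect of over 55% in size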
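Steps: raffinose overnight preculture; dilution to OD 0.005 in 2% galactose minimal medium; compound addition (concentration series); 24hr at 30C, 99% humidity; absorbance read at 600 nm.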
TDP43 rescue – inhibitors of TDP-43 toxicity in yeast | TDP-43 expressing yeast growth rescue, BacTiter-Glo, 24 h | Potency, µM (titrated, usually from 46.1 µM), for the others: top-dose growth rescue (activation), hits mostly activators | actives 1.8% (n = 410,000); further: % of control where 0% means no effect; nearly all actives have a fitted effect of over 50% in size
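Growth rescue of TDP-43-toxic yeast measured as ATP luminescence (BacTiter-Glo). Cells grown to mid-log in raffinose, induced in galactose at OD600=0.02, exposed to compound 24 hr at 30 deg C.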
aSyn yeast inh – inhibitors of alpha-synuclein toxicity in yeast. Yeast expressing alpha-synuclein, growth rescue, BacTiter-Glo, 24 h. Potency, µM (series often up to 46.1 µM), for the others: at the highest dose growth rescue (activation), hits mostly activators. actives 0.14% (n = 370,000). AID 652106; further: % of control where 0% means no effect; nearly all actives have a fitted effect of over 65% in size
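Rescue of yeast growth: cells expressing toxic alpha-synuclein, induced in galactose at OD600 0.02, incubated with compound 24 h at 30 C. ATP luminescence quantified growth; inhibitors of toxicity appear as activators.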
ERG-DNA inh – ERG Ets/DNA interaction inhibition. P11308. fluorescence polarization, His-ERG Ets domain / labelled DNA. Potency, µM (doses to about 76.9 µM), without a hit: at the highest dose FP activity, negative = inhibition, actives largely listed as inhibitors. actives 0.028% (n = 370,000). AID 624246; active means well fitted inhibition curve with a large enough effect in the polarisation, with a control signal flat; inconclusive means small, poorly fitted or top-dose-only effect, or effect the other way, or a change in a side signal; inactive means no such curve, though single readings can be large or run the other way; the % refers to the polarisation;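 further: polarization taken with two DNA probes labelled with fluorescein and Texas red; % of control where 0% means no effect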
Target sequence (P11308 whole entry, looked up, the tested form may be a part): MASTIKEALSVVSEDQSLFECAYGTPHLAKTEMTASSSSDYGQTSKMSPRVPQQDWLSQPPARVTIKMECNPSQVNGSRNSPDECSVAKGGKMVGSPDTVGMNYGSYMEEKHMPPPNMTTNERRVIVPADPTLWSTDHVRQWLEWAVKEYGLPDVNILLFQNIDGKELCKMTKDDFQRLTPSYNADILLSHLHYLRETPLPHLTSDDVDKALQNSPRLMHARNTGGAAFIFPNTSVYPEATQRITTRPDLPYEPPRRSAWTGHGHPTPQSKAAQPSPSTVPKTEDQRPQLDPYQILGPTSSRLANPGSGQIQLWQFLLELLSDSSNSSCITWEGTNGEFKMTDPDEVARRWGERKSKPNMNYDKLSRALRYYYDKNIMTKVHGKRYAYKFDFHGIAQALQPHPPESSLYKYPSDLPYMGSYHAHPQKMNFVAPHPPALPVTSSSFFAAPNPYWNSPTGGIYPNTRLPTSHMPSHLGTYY
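His-tagged ERG Ets domain (1 uM in the protein solution; 300mM KCl, 50mM Tris-HCl, 1mM EDTA, 1mM DTT, pH 7.5) received compound, then a probe mix of 5 nM fluorescein-DNA and 100nM Texas-615-DNA. Fluorescence polarization was read for both dyes.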
Abeta yeast res – A-beta toxicity reversal in yeast | yeast expressing A-beta42, growth rescue, OD600, 48 h; response scale: 0% DMSO, 100% iron-clioquinol control | Potency, µM (titrated, usually from 46.1 µM), actives largely listed as activators | actives 0.063% (n = 410,000); further: nearly all actives have a fitted effect of over 55% in size
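Yeast growth medium received pinned compounds, then yeast cells expressing toxic A-beta were added; plates incubated at 30 C for 48 hr. Growth read as absorbance at 600 nm, normalized to DMSO and equimolar FeCl3 plus clioquinol controls.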
* marks the source's active call; other numbers are inactive results; i = inactive; ? = inconclusive; . = not tested or not shown; [ ] = remark or other dose. Unless noted, the call rests on the fitted dose curve; in most records, active means well fitted curve in the direction sought with a large enough effect; inconclusive means small, poorly fitted or top-dose-only effect, or another doubt; inactive means no such curve, though single readings can be large; an effect the other way counts as inactive or inconclusive. Potency means the concentration at half of the fitted maximal effect.

SMILES | Mito fusion act | FUS yeast rescue | TDP43 rescue | aSyn yeast inh | ERG-DNA inh | Abeta yeast res
Cc1nn2c(C)c(C(=O)NCCc3ccccc3)cnc2c1-c1ccccc1 | . | i | 18µM* | . | 1% | i
O=C(NCc1ccccc1Cl)O[C@H]1CC[C@@]23CCCN2C(=O)CCC[C@H]3C1 | . | i | . | . | . | .
COn1c(C)c(C(C)=O)c2c3no[n+]([O-])c3ccc21 | 0% | i | 13% | 8% | 5% | i
Cc1nc2ccc(S(=O)(=O)Nc3cccc(-c4nc5cccnc5s4)c3C)cc2s1 | 18µM* | i | ? | 11% | -9% | i
O=C(COC(=O)c1cccnc1Cl)c1ccc(Cl)s1 | . | i | 13% | -3% | 1% | i
C[C@H](CO)N1C[C@H](C)[C@H](CN(C)C(=O)Nc2ccc(C(F)(F)F)cc2)Oc2ncc(-c3cccnc3)cc2C1=O | . | i | 4% | 1% | . | i
COC(=O)c1ccc(OC(=O)CS(=O)c2ccccc2[N+](=O)[O-])cc1 (centres undefined) | 1% | i | 13µM* | 10% | -2% | i
COCCCNc1oc(-c2ccc(COc3ccccc3C)o2)nc1C#N | . | i | 16µM* | . | -4% | i
Oc1ccc(NCc2ccc(OCc3ccccc3Cl)cc2)cc1 | . | i | ? | . | ? | i
Cc1cc(O)c2c(C)c(CC(=O)N3CCN(C(=O)C4COc5ccccc5O4)CC3)c(=O)oc2c1 (centres undefined) | 4% | 28µM* | 4% | 1% | -11% | i
Cc1cc(Cl)cc(Cl)c1OCC(=O)NCc1ccco1 | -6% | i | 14µM* | 5% | 4% | i
Clc1cccc(CNc2ccn3nc(-c4ccc(OCCN5CCOCC5)cc4)cc3n2)c1 | . | i | 0% | ? | . | i
CCCOc1cc(C)c(S(=O)(=O)NCc2cccs2)cc1C | . | i | 20µM* | 10µM* | 3% | i
O=C(CSc1nccn1-c1ccc(F)cc1)Nc1ccc(OC(F)(F)F)cc1 | . | i | 16µM* | . | -5% | ?
CCCCNc1oc(-c2ccc(COc3ccccc3C)o2)nc1C#N | . | i | -4% | . | 4% | i
Cc1ccc(-c2cc(N)n(-c3ccccc3)n2)cc1 | 13% | i | 20µM* | -19% | -9% | i
C#CCn1c(/C=C/c2ccc(Cl)cc2)nc2ccccc21 | . | i | 35µM* | . | 7% | i
CCc1ccc(CNC(=O)CN(c2ccc(C)cc2)S(=O)(=O)N(C)C)cc1 | . | i | 15% | . | 3% | i
CC1(C(=O)NCc2cccc(C(F)(F)F)c2)CCN1Cc1ccc(-c2ccccc2)o1 (centres undefined) | . | i | -26% | 20µM* | . | i
CCN1C(=O)c2cccc3c(S(=O)(=O)N4CCNCC4)ccc1c23 | . | i | -16% | 1% | 8% | i
CCOc1cc(CNC(=O)C(NS(=O)(=O)c2cccs2)C(C)C)cc(OCC)c1OCC (centres undefined) | . | i | 9% | . | 1% | i
O=C(NC1CCCCN(Cc2cccc(F)c2)C1=O)c1ccc2ccccc2c1 (centres undefined) | . | i | . | . | . | .
Cc1onc(-c2ccccc2)c1C(=O)OCC(=O)Nc1ccc(OC(F)(F)F)cc1 | 9% | i | 16µM* | 0% | -5% | i
COc1cc(/C=C2\SC(N3CCC(C)CC3)=NC2=O)ccc1O | -16% | i | 11µM* | -10% | 3% | i
O=C(NC(=S)NNC(=O)c1ccco1)c1ccc(Br)cc1 | -35% | i | 3.5µM* | ? | 2% | i
SMILES | Mito fusion act | FUS yeast rescue | TDP43 rescue | aSyn yeast inh | ERG-DNA inh | Abeta yeast res
O=C(COC(=O)c1nc(Cl)ccc1Cl)Nc1ccc(Cl)cn1 | -2% | i | 0% | 3% | -11% | i
Cc1nc2nncn2c(NCc2ccc(F)cc2)c1C | . | i | 4% | . | 9% | i
O/N=C\c1ccc(-c2ccccc2)o1 | 9% | . | 8.9µM* | -6% | . | i
CC(C)(C#N)Nn1cnnc1 | 2% | 16µM* | -3% | -8% | 6% | i
O=C1CSC(c2cccc(Cl)c2Cl)N1c1ccccn1 (centres undefined) | 16% | i | 14µM* | 19% | 3% | i
CCn1c2ccccc2c2nnc(SCC(N)=O)nc21 | 4% | i | -12% | -5% | . | i
Cc1sc2ncnc(NCc3ccco3)c2c1C | -8% | . | 12% | 7% | 7% | i
O=C(C1CCN(c2ncnc3c2nc2n3CCCCC2)CC1)N1CCN(c2cccc(Cl)c2)CC1 | -21% | ? | 27% | 9% | -8% | i
CC(C)(C)NC(=O)NC(=O)COc1ccc(Br)cc1Br | ? | i | 28µM* | 9% | 1% | i
O=C(C1CCCCC1)N(Cc1cccnc1)c1nc2ccc(F)cc2s1 | . | i | ? | . | 10% | i
CC(C)(C)c1cnnn1-c1ccc(C=O)cc1 | 0% | i | -16% | 8% | 5% | i
c1csc(CCCN2CCCCC2)c1 | . | . | -30% | -11% | 9% | i
Cc1ccc(Nc2ccc(C(=O)O)cc2[N+](=O)[O-])cc1 | ? | i | 2.8µM* | 1% | -7% | i
CNC(=O)c1c(NC(=O)c2ccc(N3C(=O)CCC3=O)cc2)sc2c1CCC(C)C2 (centres undefined) | . | . | 32µM* | 1% | 2% | i
CC(=O)Nc1ccc(C)cc1-c1nc2ccccc2n(CC(=O)Nc2cc(Cl)ccc2C)c1=O | . | i | 8% | . | -11% | i
COc1ccccc1CN1CC(C(=O)NCCCc2ccc(F)cc2)CCC1=O (centres undefined) | 29% | 16µM* | -4% | -2% | 0% | i
Clc1ccc(CSc2nnc(-c3ccncc3)o2)cc1 | 8% | i | 6.3µM* | . | -4% | i
O=C(CSc1c2c(nc3ccc(Cl)cc13)CCCC2)N1CCN(c2cccc(Cl)c2)CC1 | . | ? | 16µM* | . | -3% | i
O=C(Nc1ccc(F)c(Cl)c1)c1cc(C2CCCN(C(=O)C3CC3)C2)on1 (centres undefined) | . | i | 25µM* | -8% | . | i
COC(=O)c1cn(CCOc2ccccc2F)c2ccccc12 | 29% | i | 11µM* | 9% | 2% | ?
Cc1ccc(CNC(=O)c2oc3ccc(S(=O)(=O)N4CCCC(C)C4)cc3c2C)cc1 (centres undefined) | . | ? | 0% | . | 1% | i

Compound activity deposited in PubChem BioAssay by National Center for Advancing Translational Sciences (NCATS).
